We go through 20 compounds from PubChem BioAssay.

The nature of assay [1]: antimalarial activity against Dd2 strain (AID 2302;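 active = growth inhibition above 50% at the single 2 µM test dose, taken to imply half-maximal potency below 2 µM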;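 note: 0% = DMSO untreated growth and 100% = chloroquine plus artemisinin killed control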). As to conditions: P. falciparum Dd2 in RBCs, LDH growth readout, 72 h; at 2 µM; hits give high values.
Assay [2] is described as follows: HepG2 cytotoxicity, primary screen, cytotoxicity control for P. falciparum antimalarial project, cell-based, ATP luminescence (AID 2303;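 active = inhibition above 50%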;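 note: 0% = DMSO wells and 100% = digitonin-killed cells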). The following applies: HepG2 viability, 24-48 h, at 10 µM, hits give high values.
Assay [3] deals with L-lactate dehydrogenase (Plasmodium falciparum (isolate CDC / Honduras)) (UniProt Q27743). Nature of the assay: PfLDH activity inhibition – cell lysate, 3D7 strain, counter-screen for P. falciparum growth inhibition project (AID 2304).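 Note: 0% = vehicle and 100% = reference inhibitor.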 As to conditions: P. falciparum 3D7 crude extract, LDH APAD/NBT absorbance; at 2 µM; hits give high values. On the technique in general: Counterscreens check selectivity or assay interference.

Assay [4] in a line: inhibition of 3D7 malaria parasite growth – strain 3D7 (AID 2306).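 Note: 0% = DMSO wells and 100% = chloroquine plus artemisinin control wells.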 The following applies: P. falciparum 3D7 erythrocytic growth, LDH absorbance, 72 h; at 2 µM; hits give high values.
Assay [5] addresses Calcium-dependent protein kinase 1 (Plasmodium falciparum (isolate 3D7)) (UniProt P62344). Nature of the assay: PfCDPK1 kinase inhibitors, biochemical, TCAMS library (AID 1159585; cut-off not given, nearly all actives have IC50 up to about 0.98 µM;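 note: inhibitors leave more ATP so luminescence rises with inhibition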). As to conditions: recombinant PfCDPK1, Kinase-Glo ATP depletion luminescence. (In Kinase-Glo more light means more ATP remaining.)
Assay [6] addresses Plasmodium falciparum protein kinase 6 (PK6, PF3D7_1337100) (UniProt Q8IDW1). The assay is described as follows: PfPK6 kinase inhibitors, biochemical, TCAMS library (AID 1159586). The following applies: recombinant PfPK6, Kinase-Glo ATP depletion luminescence.
In assay [7] the target is Protein kinase 7 (PK7), Plasmodium falciparum 3D7 (PF3D7_0213400) (UniProt Q7YTF7). The assay is described as follows: inhibition of Plasmodium PK7 catalytic activity – biochemical, TCAMS antimalarial set, Kinase-Glo luminescence (AID 1159587). The following applies: recombinant PfPK7, Kinase-Glo ATP depletion luminescence.
Assay [8] concerns the target Calcium-dependent protein kinase 4 (Plasmodium falciparum (isolate 3D7)) (UniProt Q8IBS5). The assay is described as follows: PfCDPK4 kinase inhibitors, biochemical, TCAMS library (AID 1159588; cut-off not given, nearly all actives have IC50 up to about 0.91 µM). As to conditions: recombinant PfCDPK4, Kinase-Glo ATP depletion luminescence.

The structures appear in SMILES notation. A number with no mark means an inactive call. For some of these results: Results with a measured potency or affinity are listed apart. Activity calls are given as the source filed them. Unless noted, the rule behind the calls is not given here.

Calcium-dependent protein kinase 4 (Plasmodium falciparum (isolate 3D7)), sequence (Q8IBS5 whole entry, looked up): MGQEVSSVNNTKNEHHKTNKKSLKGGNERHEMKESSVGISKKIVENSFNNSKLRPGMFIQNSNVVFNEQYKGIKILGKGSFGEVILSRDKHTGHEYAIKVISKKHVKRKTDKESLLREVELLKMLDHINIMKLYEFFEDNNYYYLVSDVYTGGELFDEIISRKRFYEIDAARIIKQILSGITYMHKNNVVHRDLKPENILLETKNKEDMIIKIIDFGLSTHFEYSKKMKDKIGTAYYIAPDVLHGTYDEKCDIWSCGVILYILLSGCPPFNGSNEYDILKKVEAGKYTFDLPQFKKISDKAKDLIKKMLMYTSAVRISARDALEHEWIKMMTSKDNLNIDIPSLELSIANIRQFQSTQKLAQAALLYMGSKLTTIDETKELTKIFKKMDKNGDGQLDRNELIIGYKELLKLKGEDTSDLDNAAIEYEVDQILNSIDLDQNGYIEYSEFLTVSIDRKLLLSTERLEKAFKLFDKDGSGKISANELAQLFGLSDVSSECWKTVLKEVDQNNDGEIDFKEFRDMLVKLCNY
Protein kinase 7 (PK7), Plasmodium falciparum 3D7 (PF3D7_0213400), sequence (Q7YTF7 1-343): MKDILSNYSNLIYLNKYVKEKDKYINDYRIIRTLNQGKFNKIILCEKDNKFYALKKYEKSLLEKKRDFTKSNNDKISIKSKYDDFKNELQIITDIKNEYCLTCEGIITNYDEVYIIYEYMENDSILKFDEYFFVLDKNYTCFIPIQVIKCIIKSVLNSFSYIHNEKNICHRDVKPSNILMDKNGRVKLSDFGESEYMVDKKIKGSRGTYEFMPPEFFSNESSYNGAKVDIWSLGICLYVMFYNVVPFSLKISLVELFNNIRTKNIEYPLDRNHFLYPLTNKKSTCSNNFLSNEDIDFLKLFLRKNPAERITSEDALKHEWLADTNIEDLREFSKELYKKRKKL
L-lactate dehydrogenase (Plasmodium falciparum (isolate CDC / Honduras)), sequence (Q27743 whole entry, looked up): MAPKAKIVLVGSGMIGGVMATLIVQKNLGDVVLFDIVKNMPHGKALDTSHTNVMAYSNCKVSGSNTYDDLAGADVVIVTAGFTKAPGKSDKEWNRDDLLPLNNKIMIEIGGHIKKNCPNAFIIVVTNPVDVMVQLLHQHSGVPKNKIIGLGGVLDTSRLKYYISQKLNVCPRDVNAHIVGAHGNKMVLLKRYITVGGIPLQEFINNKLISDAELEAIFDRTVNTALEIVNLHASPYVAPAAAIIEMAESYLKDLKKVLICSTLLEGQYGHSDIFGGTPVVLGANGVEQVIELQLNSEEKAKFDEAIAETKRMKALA
Calcium-dependent protein kinase 1 (Plasmodium falciparum (isolate 3D7)), sequence (P62344 whole entry, looked up): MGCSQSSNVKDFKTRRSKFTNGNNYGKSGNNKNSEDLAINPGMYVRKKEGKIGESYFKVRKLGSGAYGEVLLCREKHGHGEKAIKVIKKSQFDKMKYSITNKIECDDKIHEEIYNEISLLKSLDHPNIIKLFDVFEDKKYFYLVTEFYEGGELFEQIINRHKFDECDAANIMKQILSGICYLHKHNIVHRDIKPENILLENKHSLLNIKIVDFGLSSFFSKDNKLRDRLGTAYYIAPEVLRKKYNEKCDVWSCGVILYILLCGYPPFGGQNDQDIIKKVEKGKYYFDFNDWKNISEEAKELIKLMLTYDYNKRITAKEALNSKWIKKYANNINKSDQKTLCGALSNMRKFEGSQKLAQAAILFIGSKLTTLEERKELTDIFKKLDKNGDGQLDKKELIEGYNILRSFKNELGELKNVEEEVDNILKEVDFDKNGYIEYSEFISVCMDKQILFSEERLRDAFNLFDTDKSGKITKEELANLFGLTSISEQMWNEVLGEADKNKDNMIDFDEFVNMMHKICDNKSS
Plasmodium falciparum protein kinase 6 (PK6, PF3D7_1337100), sequence (Q8IDW1 1-305): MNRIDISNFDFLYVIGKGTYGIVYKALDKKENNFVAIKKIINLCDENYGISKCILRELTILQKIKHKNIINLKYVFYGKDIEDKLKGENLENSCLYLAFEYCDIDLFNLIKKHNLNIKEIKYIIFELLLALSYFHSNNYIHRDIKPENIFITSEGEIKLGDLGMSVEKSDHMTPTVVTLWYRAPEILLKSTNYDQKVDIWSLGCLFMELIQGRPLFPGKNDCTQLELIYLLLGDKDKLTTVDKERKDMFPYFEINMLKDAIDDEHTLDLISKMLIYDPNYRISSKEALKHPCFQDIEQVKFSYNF

For orientation: inhibition means the change of the read-out against control, counted positive when it falls. Turning to `CS(=O)(=O)c1ccc2nc(-c3cc(-c4ccc(OCCN5CCOCC5)cc4)cnc3N)[nH]c2c1`, the results for the growth inhibition in assay [1] and in assay [4] were 99% (active) and 100% (active), respectively. The values for the inhibition in assay [2] and in assay [3] were 43% and -4%, respectively. The result in assay [5], in assay [6], in assay [7] and in assay [8] was inactive.
On to `CC(C)CNCc1ccc(-c2ccc(CN(C(=O)NCCc3ccccc3)C3CCN(Cc4ccccc4)CC3)cc2)cc1`, for which the growth inhibition in assay [1] is 62% (active); in assay [4], 98% (active). Moreover, the inhibition in assay [2] is 37%; in assay [3] it was -3%. The result in assay [5], in assay [6], in assay [7] and in assay [8] was inactive.
As for `O=C(NC1CCN(CC2(c3ccccc3)CCCC2)CC1)c1[nH]ncc1Cl`, the growth inhibition in assay [1] was 87% (active); in assay [4] it was 83% (active). Besides, the inhibition was -3% in assay [2] and 5% in assay [3]. Moreover, the result in assay [5], in assay [6], in assay [7] and in assay [8] was inactive.
`Oc1cc2c(cc1CN1CCN(Cc3cccs3)CC1)CCC2`: the figures for the growth inhibition in assay [1] and in assay [4] were 91% (active) and 99% (active), respectively. The inhibition is 10% in assay [2] and -7% in assay [3]. Besides, the result in assay [5], in assay [6], in assay [7] and in assay [8] was inactive.
`COc1cc(Nc2ccnc3ccc(C(F)(F)F)cc23)cc(OC)c1OC`: the values for the growth inhibition in assay [1] and in assay [4] were 100% (active) and 101% (active), respectively. For the same compound, the results for the inhibition in assay [2] and in assay [3] were 15% and 1%, respectively. Also, the result in assay [5], in assay [6], in assay [7] and in assay [8] was inactive.
`O=[N+]([O-])c1cccc(CNCC2CCN(CC3CCCCC3)CC2)c1`: the growth inhibition in assay [1] is 14%; in assay [4], 90% (active). Moreover, the figures for the inhibition in assay [2] and in assay [3] were 11% and 2%, respectively. For the same compound, the outcome in assay [5], in assay [6], in assay [7] and in assay [8] was inactive.
With `c1cc(-c2ccc(CNCCCN3CCOCC3)cc2)cc(-c2nc3ccccc3[nH]2)c1`, the values for the growth inhibition in assay [1] and in assay [4] were -1% and 100% (active), respectively. Besides, the results for the inhibition in assay [2] and in assay [3] were 26% and -2%, respectively. Further, the result in assay [5], in assay [6], in assay [7] and in assay [8] was inactive.
With `CCCC(CNCc1cccc(I)c1)CNc1cc(=O)c2ccccc2[nH]1` (stereo not given), the growth inhibition was 96% (active) in assay [1] and 100% (active) in assay [4]. For the same compound, the inhibition in assay [2] is -3%; in assay [3], 7%. Further, the result in assay [5], in assay [6], in assay [7] and in assay [8] was inactive.
As to `O=S(=O)(NCCN1CCCC1)c1cccc(-c2ccc(CNCc3ccc(F)cc3)cc2)c1`, the growth inhibition in assay [1] is 41%; in assay [4], 104% (active). The inhibition was 38% in assay [2] and 6% in assay [3]. Besides, the outcome in assay [5], in assay [6], in assay [7] and in assay [8] was inactive.
As for `O=C(NCCN1CCCC1)c1cccc(-c2ccc(-c3nc4ccccc4[nH]3)cc2)c1`, the growth inhibition in assay [1] was 36%; in assay [4] it was 100% (active). For the same compound, the inhibition in assay [2] is 20%; in assay [3], 0%. The result in assay [5], in assay [6], in assay [7] and in assay [8] was inactive.
For the compound `CCC(C)c1cccc(C(C)CC)c1OCCCON1C(N)=NC(N)=NC1(C)C` (stereo not given), the growth inhibition was 98% (active) in assay [1] and 91% (active) in assay [4]. Besides, the figures for the inhibition in assay [2] and in assay [3] were 51% (active) and -4%, respectively. In addition, the result in assay [5], in assay [6], in assay [7] and in assay [8] was inactive.
Take `CC(C)(C)OC(=O)NCc1ccc(Nc2nnc(-c3cccc(C(=O)NCCC(c4ccccc4)c4ccccc4)c3)o2)cc1`: the growth inhibition in assay [1] is 89% (active); in assay [4] it was 100% (active). The inhibition was -4% in assay [2] and -2% in assay [3]. In addition, the outcome in assay [5], in assay [6], in assay [7] and in assay [8] was inactive.
With `CCN(CC)CCN(Cc1ccc(-c2ccc(C(F)(F)F)cc2)cc1)C(=O)Cn1c(CCC2CCCCC2)nc(=O)c2ccccc21`, the growth inhibition was 25% in assay [1] and 87% (active) in assay [4]. The inhibition in assay [2] was 32%; in assay [3], 3%. In addition, the outcome in assay [5], in assay [6], in assay [7] and in assay [8] was inactive.
For `Nc1ccc(Nc2ccnc3ccc(C(F)(F)F)cc23)cc1O`, the results for the growth inhibition in assay [1] and in assay [4] were 59% (active) and 98% (active), respectively. The inhibition is 1% in assay [2] and 5% in assay [3]. Moreover, the outcome in assay [5], in assay [6], in assay [7] and in assay [8] was inactive.
`O=S(=O)(NCCN1CCCC1)c1ccc(-c2cccc(CNCCc3cccs3)c2)s1`: the growth inhibition was 44% in assay [1] and 99% (active) in assay [4]. Also, the inhibition in assay [2] was 39%; in assay [3] it was -2%. In addition, the result in assay [5], in assay [6], in assay [7] and in assay [8] was inactive.
On to `CCOc1cc(C(=O)NCC2CCN(CC3CCCCC3)CC2)ccc1-c1nc2ccc(Cl)cc2[nH]1`, for which the growth inhibition was 59% (active) in assay [1] and 98% (active) in assay [4]. In addition, the figures for the inhibition in assay [2] and in assay [3] were 14% and -6%, respectively. Moreover, the outcome in assay [5], in assay [6], in assay [7] and in assay [8] was inactive.
In the case of `Cc1nn(-c2cccc(C(F)(F)F)c2)c2sc(C(=O)NC3CCN(C(C)C)CC3)cc12`, the growth inhibition in assay [1] was 20%; in assay [4] it was 94% (active). Further, the inhibition in assay [2] was 98% (active); in assay [3], -4%. The result in assay [5], in assay [6], in assay [7] and in assay [8] was inactive.
In the case of `O=S(=O)(Nc1cc2c(cc1O)CCN(C1CCC1)CC2)c1ccc(Oc2ccc(F)cc2)cc1`, the growth inhibition in assay [1] was 52% (active); in assay [4], 99% (active). Moreover, the inhibition was 20% in assay [2] and 0% in assay [3]. The result in assay [5], in assay [6], in assay [7] and in assay [8] was inactive.
In the case of `Cc1ccc2[nH]c3c(c2c1)CC(C(=O)NCCC(C)C)NC31CCN(Cc2ccccc2)CC1` (stereo not given), the results for the growth inhibition in assay [1] and in assay [4] were 50% (active) and 95% (active), respectively. Also, the inhibition in assay [2] was 15%; in assay [3] it was 6%. In addition, the result in assay [5], in assay [6], in assay [7] and in assay [8] was inactive.
In the case of `COCCNCc1nc(-c2ccc3c(Nc4ccc(Cl)cc4F)ccnc3c2)cs1`, the growth inhibition in assay [1] is 100% (active); in assay [4], 101% (active). For the same compound, the inhibition in assay [2] is -4%; in assay [3], -1%. Also, the result in assay [5], in assay [6], in assay [7] and in assay [8] was inactive.
